SMILES strings stand for the structures. Records with an inconclusive call do not appear. Calls of active or inactive are those of the source. Calls come from the whole dose curve; as a rule, active = well fitted curve in the direction sought with a large enough effect; inconclusive = small, poorly fitted or top-dose-only effect, or another doubt; inactive = no such curve, though single readings can be large or run the other way.

The nature of this assay: Secondary Assay for Activators of Human Pyruvate Kinase M2 isoform - Cell Titer Glo Cytotoxicity for Probe SAR. The conditions noted are these: HeLa viability, CellTiter-Glo ATP luminescence, 24 h; series mostly up to 58.2 µM. As to the method:
NIH Chemical Genomics Center [NCGC]
Matthew G. Vander Heiden, M.D., Ph.D. [Harvard Medical School, 77 Avenue Louis Pasteur, Boston, MA 02115]
We have identified a series of activators of the M2 isoform of human pyruvate kinase. The assay described here examines the cytotoxicity of these compounds by measuring the total ATP content of Hela cells after 24 hrs of exposure to compound.
500 Hela cells/ 4ul in media (DMEM with high glucose, 10% FBS, 1x Pen Strep, 1x NEAA) were dispensed into a white solid 1536-microwell plate with a Thermo Multidrop. The plates were incubated at 37 degrees Celsius for 24 hours. The cells were then treated with compounds using the Kalypsys pin tool, delivering 23 nl of test compounds and the control doxorubicin. The plates were then incubated for an additional 24 hours at 37 degrees C after which 4 ul of Promega Cell-Titer Glo was dispensed using the Thermo Multidrop. The plates were incubated at room temperature for 10 min before reading luminescence on the Perkin Elmer ViewLux with images collected with 2x binning and a 5 sec exposure time.
Background: ATP-based viability assays read luminescence as a measure of living cells.
Consider `CCNc1cccc(S(=O)(=O)N2CCN(S(=O)(=O)c3ccc4c(c3)OCCO4)CC2)c1`, for which the molecule was called inactive. The entry for `O=C1c2ccccc2C(=O)N1c1cccnc1` is “inactive”. The entry for `O=C1c2ccccc2C(=O)N1c1cncc2ccccc12` is “inactive”. To `Nc1cccc(S(=O)(=O)N2CCCN(S(=O)(=O)c3ccc4c(c3)OCCO4)CC2)c1` belongs “inactive”; to `O=C1CCc2cc(S(=O)(=O)Nc3ccc4ccccc4c3)ccc2N1`, “inactive”. Consider `CNc1cccc(S(=O)(=O)N2CCN(S(=O)(=O)c3ccc4c(c3)OCCO4)CC2)c1`, for which the molecule was called inactive. For `Cc1ccc(NS(=O)(=O)c2cc3c(cc2Cl)CCC(=O)N3)cc1C`, the molecule was called inactive. Regarding `Cc1ccc(NS(=O)(=O)c2ccc3c(c2)N(C)C(=O)CO3)cc1C`, the result was inactive. Turning to `O=C1CCc2cc(S(=O)(=O)Nc3cccc(Cl)c3)ccc2N1`, the molecule was called inactive. The entry for `COc1ccc(-c2nc3ccccn3c2Nc2ccccc2C)cc1` is “inactive”; for `COc1ccc(S(=O)(=O)Nc2ccc(C)c(C)c2)cc1` it is “inactive”; for `Cc1ccc(NC(=O)c2ccc3c(c2)CCC(=O)N3)cc1C` it is “inactive”. The entry for `O=C1CCc2cc(S(=O)(=O)Nc3cccc(Br)c3)ccc2N1` is “inactive”; for `Cc1ccc(NS(=O)(=O)c2ccc(N3CCCC3=O)cc2)cc1C` it is “inactive”. To `COc1ccccc1OC1=NS(=O)(=O)c2ccccc21` belongs “inactive”.

Consider `Cc1ccc(NS(=O)(=O)c2cc3c(cc2-c2ccsc2)NC(=O)CO3)cc1C`, for which the molecule was classed as inactive. The entry for `Cc1ccc(NS(=O)(=O)c2ccc3ccccc3c2)cc1C` is “inactive”; for `Cc1ccc(NS(=O)(=O)c2ccc3c(c2)CC(=O)N3C)cc1C` it is “inactive”; for `Cc1ccc(NS(=O)(=O)c2cc3c(cc2Cl)NC(=O)CO3)cc1C` it is “inactive”. The entry for `Cc1ccc(NS(=O)(=O)c2ccc3c(c2)CCN(C(=O)C(F)(F)F)C3)cc1C` is “inactive”. To `O=C1c2ccccc2C(=O)N1c1cccc2cnccc12` belongs “inactive”; to `O=S1(=O)N=C(Oc2ccccc2)c2ccccc21`, “inactive”. For the molecule `COc1cccc(NS(=O)(=O)c2ccc3c(c2)CCC(=O)N3)c1`, the molecule was classed as inactive.

On to `O=C1c2ccccc2C(=O)N1c1cc(=O)c2ccccc2[nH]1`, for which the molecule was called inactive.

Consider `Cc1ccc(NS(=O)(=O)c2ccc3c(c2)N(C)CCO3)cc1C`, for which the call was inactive. On to `Cc1ccc(NS(=O)(=O)c2cc3c(cc2N(C)C)CCC(=O)N3)cc1C`, for which the call was inactive. To `Cc1ccc(NS(=O)(=O)c2ccc3c(c2)NC(=O)CO3)cc1C` belongs “inactive”; to `Cc1ccc(Nc2c(-c3ccc(C)o3)nc3cccc(C)n23)cc1`, “inactive”. Regarding `COc1ccc(NS(=O)(=O)c2ccc3c(c2)CCC(=O)N3)cc1`, the outcome was inactive. The entry for `COc1cc(N2C(=O)c3ccccc3C2=O)c2ncccc2c1` is “inactive”; for `O=C1c2ccccc2C(=O)N1c1cccc(=O)[nH]1` it is “inactive”; for `O=S(=O)(c1ccc2c(c1)OCCO2)N1CCN(S(=O)(=O)c2c(F)cccc2F)CC1` it is “inactive”. For the molecule `O=C1NS(=O)(=O)c2ccccc21`, the result was inactive. Turning to `CC(=O)Nc1ccc(S(=O)(=O)Nc2ccc(C)c(C)c2)cc1`, the molecule was classed as inactive.

Take `COc1ccc(OC2=NS(=O)(=O)c3ccccc32)cc1`: the outcome was inactive. Turning to `Cc1cccc(OC2=NS(=O)(=O)c3ccccc32)c1`, the molecule was classed as inactive. As to `Cn1c2cc(S(C)=O)sc2c2cnn(Cc3cccc(O)c3)c(=O)c21` (stereo not given), the outcome was inactive. With `Cc1ccc(NS(=O)(=O)c2ccc3c(c2)CC(=O)N3)cc1C`, the molecule was classed as inactive. As for `Cc1ccc(Nc2c(-c3ccc(C)s3)nc3ccccn23)cc1`, the result was inactive. For the molecule `Cn1c2cc(S(C)=O)sc2c2cnn(Cc3cccc(N)c3)c(=O)c21` (stereo not given), the result was inactive.

The record behind these values is PubChem BioAssay AID2653 (National Center for Advancing Translational Sciences (NCATS), 2010).
